Most compounds without a hit are left out; they make up all but 10% or so of the library.
MmCpn inh = Inhibitors of TCP-1 ring complex (TRiC) of Methanococcus maripaludis (MmCpn): qHTS; Chaperonin Mm-Cpn (Methanococcus maripaludis); purified Mm-Cpn ATPase, ADP Transcreener TR-FRET; Potency, µM (highest dose often 76.9 µM), for the others: top-dose activity, negative = inhibition, usual class: inhibitors; 0.031% of 330,000 active; AID 504842, 2011; also: potency is read from the fitted curve at half-maximal effect; nearly all actives have a fitted effect of over 80% in size
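Purified archaeal chaperonin (25 nM final) was preincubated with compound for 10 min at 37°C, then ATP (10 uM final) was added for 30 min at 37°C in Tris pH 7.4/KCl/MgCl2/DTT buffer. ADP was quantified by HTRF Transcreener TR-FRET.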
VDR inhibitor = Inhibitors of the vitamin D receptor (VDR): qHTS. Potency, µM, inactives show max response, negative = inhibition, actives largely listed as inhibitors. VDR-SRC2-3 peptide fluorescence polarization, 2 h. AID 504847, 2011. 0.93% of 400,000 active; also: potency is read from the fitted curve at half-maximal effect
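After 23 nl compound addition and a short centrifugation, plates sat for 2 hours at ambient temperature; polarization of fluorescence then indicated loss of VDR binding to peptide SRC2-3.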
Sfp inh = qHTS Assay for Inhibitors of Bacillus subtilis Sfp phosphopantetheinyl transferase (PPTase); 4'-phosphopantetheinyl transferase ffp (Bacillus subtilis), Q9F4F7; Biochemical Sfp PPTase activity, qHTS; Potency, µM, without a hit: largest response in the series, negative = inhibition, most hits filed as inhibitors; 3.5% of 310,000 active; AID 1490, 2009;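 also: the enzyme is Sfp with the accession as filed and its product quenches rhodamine fluorescence; potency is read from the fitted curve at half-maximal effect; 0% = enzyme reaction without inhibitor and -100% = no enzyme wells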
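Reaction rates are the 30-min fluorescence difference (ex 525, em 598 nm) in wells containing 15 nM Sfp, 5 uM rhodamine-CoA and 12.5 uM BHQ-2-YbbR at pH 7.6 with 10 mM MgCl2.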
CCT chaperon mod = High-Throughput Screening for Modulators of Cytosolic Chaperonin Activity. purified chaperonin ATPase assay, HTRF ADP detection, 30 min. activity change, % (test concentration not listed), hits read low. 0.3% of 360,000 active; in the data active = activity change below about -30%
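TRiC at 40 or 20 nM final (batch-dependent) in 30 mM Tris pH 7.4, 100 mM KCl, 5 mM MgCl2, 1 mM DTT, with compound at single 76 uM and 10 uM ATP, 30 min at 37 deg C. ADP detected by HTRF Transcreener, 665/615 ratio.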
G9a inh = qHTS Assay for Inhibitors of Histone Lysine Methyltransferase G9a; AID 504332, 2011; G9a H3K9 monomethylation, AlphaScreen, 2 h; 8.8% of 350,000 active; Potency, µM (series often up to 102 µM), for the others: top-dose activity, negative = inhibition, usual class: inhibitors; also: potency is read from the fitted curve at half-maximal effect; nearly all actives have a fitted effect of over 75% in size
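G9a (20 nM) was preincubated 15 min with compound, then reacted 2 h at room temperature with 500 nM biotin-H3K9 peptide and 20 µM SAM. Monomethyl-H3K9 detected by AlphaScreen using anti-H3K9me1 antibody.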
PLK1 PBD inh = qHTS for Inhibitors of PLK1-PDB (polo-like kinase 1 - polo-box domain): Primary Screen; Serine/threonine-protein kinase PLK1 (Homo sapiens), P53350; Plk1 PBD binding of FITC phosphopeptide, fluorescence polarization; Potency, µM, without a hit: max response, negative = inhibition, hits mostly inhibitors; 2.8% of 360,000 active; AID 720504, 2013; also: potency is read from the fitted curve at half-maximal effect; series mostly up to about 57 µM; nearly all actives have a fitted effect of over 65% in size
Target sequence (P53350 whole entry, looked up, the tested form may be a part): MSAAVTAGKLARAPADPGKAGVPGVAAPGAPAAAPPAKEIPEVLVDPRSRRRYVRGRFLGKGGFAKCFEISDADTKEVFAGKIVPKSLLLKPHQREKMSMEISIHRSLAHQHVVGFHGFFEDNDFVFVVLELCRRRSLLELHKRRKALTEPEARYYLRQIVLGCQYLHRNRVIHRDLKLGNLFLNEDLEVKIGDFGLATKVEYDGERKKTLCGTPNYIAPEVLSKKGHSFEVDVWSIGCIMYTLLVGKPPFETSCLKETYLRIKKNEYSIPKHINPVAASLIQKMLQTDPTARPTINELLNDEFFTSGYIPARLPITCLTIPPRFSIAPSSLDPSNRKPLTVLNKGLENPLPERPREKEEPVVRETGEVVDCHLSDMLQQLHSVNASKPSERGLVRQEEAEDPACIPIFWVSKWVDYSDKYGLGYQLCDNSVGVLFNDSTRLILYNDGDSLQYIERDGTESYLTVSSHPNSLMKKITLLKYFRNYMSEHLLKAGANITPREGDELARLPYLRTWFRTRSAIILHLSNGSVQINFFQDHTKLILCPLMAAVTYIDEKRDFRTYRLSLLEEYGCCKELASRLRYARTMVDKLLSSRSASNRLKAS
Numbers without * were called inactive; ? = inconclusive; / = not tested or not shown; [ ] = dose if it differs, or a comment. Unless noted, calls follow the shape of the dose curve; as a rule, active = well fitted curve in the direction sought with a large enough effect; inconclusive = small, poorly fitted or top-dose-only effect, or another doubt; inactive = no such curve, though single readings can be large; an effect the other way counts as inactive or inconclusive. Unless noted, % is scaled to controls: 0 for no effect and ±100 for the full control effect.

SMILES	MmCpn inh	VDR inhibitor	Sfp inh	CCT chaperon mod	G9a inh	PLK1 PBD inh
O=C(C1CCN(Cc2ccccc2O)CC1)N1CCN(Cc2ccc3c(c2)OCO3)CC1	0%	1%	-8%	-1	6.3µM*	-4%
CCOc1ccc(C2C(C(=O)c3cccs3)=C(O)C(=O)N2CCN2CCOCC2)cc1 (stereo unspecified)	-2%	-14%	-3%	-1	50µM*	-12%
Cc1cc(C)cc(Oc2coc3c(CN4CCN(C)CC4)c(O)ccc3c2=O)c1	/	2%	/	/	-5%[59 µM]	/
CC(C)CCSc1nc2c(c(=O)[nH]c(=O)n2C)n1CCCc1ccccc1	2%	-10%	-11%	0	40µM*	-1%
Cc1[nH]c2ccccc2c1C(=O)C(=O)NC1CC(=O)N(c2cccc(F)c2)C1 (stereo unspecified)	/	12%	/	/	-26%[59 µM]	/
COc1cc2cc(CNc3ccccc3)c(=O)n(CC(=O)Nc3ccccc3)c2cc1OC	/	6%	/	/	-45%[59 µM]	/
Cc1cccc(NC(=O)c2cc3c(=O)n4cccc(C)c4nc3s2)c1C	/	0%	/	/	5%[59 µM]	/
O=[N+]([O-])c1c(NCc2ccco2)ccc2nonc12	-4%	0%	0%	0	/	-4%
CCOCC(=O)Nc1nc(-c2ccccc2)c(CC)s1	-1%	10%	3%	1	35µM*	-15%
CCOC(=O)c1sc2nc(N3CCOCC3)c3c(c2c1N)CCCC3	-1%	-8%	7%	-2	2%	-2%
CC(C)c1ccc(NC2(C#N)C(=O)Nc3ccccc32)cc1 (stereo unspecified)	0%	?	4%	1	71µM*	-6%
O=S(=O)(Nc1ncccn1)c1ccccc1	0%	?	7%	0	?	24µM*
Cc1nc(N2CCCCC2)c2c(-c3cccs3)csc2n1	-4%	-23%	56µM*	-4	17%[59 µM]	-8%
O=S(=O)(c1ccc(Cl)c(NC(=S)N/N=C/c2c(F)cccc2F)c1)N1CCOCC1	0%	-6%	6%	-1	-4%	4%
O=C(Cc1ccccc1)NC1CC(=O)N(c2ccc3c(c2)OCCO3)C1 (stereo unspecified)	/	4%	/	/	4%[59 µM]	/
CCCCCCNC(=O)C(=O)NCCc1ccc(Cl)cc1	0%	-4%	-8%	-3	/	-1%
COc1ccc(-c2[nH]c(-c3cccc(OC)c3)nc2SCC(=O)Nc2ccc3c(c2)OCO3)cc1	/	17%	/	/	10µM*	/
c1ccc(CN2CCN(c3nc(NCc4ccco4)c4ccccc4n3)CC2)cc1	0%	-9%	45µM*	-4	?	4%
O=C1c2ccccc2C(=O)c2c(NCCCN(CCO)CCO)cccc21	?	8%	-21%	-5	45µM*	?
Cc1ccc(N2C(=O)CC(NCC3CCCO3)C2=O)cc1 (stereo unspecified)	-2%	9%	-1%	0	-28%	1%
Clc1ccccc1Cn1nc(-c2ccccc2)nc1-c1ccccc1	1%	-6%	-6%	-1	18%[59 µM]	4%
COc1ccc(OCC(=O)NNC(=O)c2cccnc2)cc1	1%	-12%	11%	-4	-70%[2.33 µM]	-1%
C=CCc1ccc(OCC(O)CN2CCCCC2)c(OC)c1 (stereo unspecified)	-1%	0%	16%	1	?	-7%
COc1ccc(C2CC(c3ccc(OC)cc3OC(C)=O)=NN2C(=O)c2ccccc2)cc1 (stereo unspecified)	-5%	4%	-7%	1	-10%	-2%
[N-]=C=C1C(=S)NC(=O)[C@H]([n+]2ccccc2)[C@H]1c1ccc(Cl)cc1	-2%	45µM*	-10%	-2	/	27µM*
SMILES	MmCpn inh	VDR inhibitor	Sfp inh	CCT chaperon mod	G9a inh	PLK1 PBD inh
CNC(=O)c1nc(C)n(-c2ccc(Cl)cc2Cl)n1	1%	?	13%	1	4%	3.8µM*
Cc1ccc(C(=O)Nc2ccc(S(=O)(=O)NC3=NCCCCC3)cc2)c(C)c1	?	7%	/	0	-21%	-7%
O=C(CSc1nnc2c(n1)[nH]c1ccccc12)OCc1ccccc1	0%	13%	12%	0	-10%[59 µM]	0%
Cc1ccc(Cc2c(C)c(C#N)c3[nH]c4ccccc4n3c2=O)cc1	1%	6%	1%	0	/	-29%
COc1cc(CNCc2cccs2)ccc1OCc1ccccc1	1%	-17%	23%	4	-2%[59 µM]	-3%
CC(=O)[C@@]1(O)CC[C@H]2[C@H]3C[C@@H](C)C4=CC(=O)C=C[C@]4(C)[C@@]3(F)[C@@H](O)C[C@]21C	/	0%	31%	/	-1%[21.5 µM]	/
COc1ccc(C(C(=O)NC2CCCC2)N2CCc3ccccc32)cc1 (stereo unspecified)	-1%	-18%	8%	-3	-7%[59 µM]	-4%
CCSc1nc(-c2ccc(Cl)cc2)nc2c1Cc1c(CO)cnc(C)c1O2	/	-5%	/	/	?	/
O=C(O)CSCc1nc2scc(-c3ccccc3)c2c(=O)[nH]1	2%	-25%	25%	-3	50µM*	-11%
Cc1ccc(F)c(C2C3C=CCCC3(C)C(=O)N2Cc2ccccc2)c1 (stereo unspecified)	/	-15%	28µM*	/	/	/
COc1ccc(N(CC(=O)Nc2cc(C)ccc2C)S(=O)(=O)c2ccc(OC)c(OC)c2)cc1	/	11%	/	/	17%[59 µM]	/
C#CCN(C)CC/C=C1\c2ccccc2CSc2ccccc21	0%	-5%	-13%	-1	14µM*	-23%
Cc1c(C)n(Cc2ccccc2)c2ccc(C(=O)NCC(C)c3ccccc3)cc12 (stereo unspecified)	/	9%	/	/	-33%[59 µM]	/
COc1ccc(N2CCN(CC(=O)Nc3cc(C)on3)CC2)cc1	0%	4%	50µM*	0	1.8µM*	-8%
O=C(COc1ccc2ccccc2c1)Nc1cccc(C(=O)Nc2ccccc2C(=O)O)c1	4%	-8%	7%	-2	12%[59 µM]	24µM*
O[C@@](CCN1CCCC1)(c1ccccc1)C1CCCCC1	/	-4%	13%	/	16%[21.5 µM]	/
O=c1c2cccnc2n(Cc2ccccc2F)c(=O)n1Cc1ccccc1Cl	/	-9%	/	/	1%[59 µM]	/
Cc1ccc(CNC(=O)CSCc2cccc(F)c2)cc1	2%	?	12%	-1	-22%	21µM*
Cc1ccc(Nc2nnc(SCC(=O)Nc3ccc(S(=O)(=O)N4CCOCC4)cc3)s2)cc1	-3%	-6%	0%	-2	?	3%
